# Screening data deposited in PubChem BioAssay by National Center for Advancing Translational Sciences (NCATS).
# WRN helicase inh: blocks human WRN helicase. Q14191. WRN helicase unwinding, fluorescent forked duplex, kinetic. Potency, µM (doses to about 114 µM), usual class: inhibitors. 360,000 compounds, 0.46% hits. AID 651768; further: nearly all actives have a fitted effect of over 55% in size
#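 Primary qHTS, 1536-well format. 20 nM WRN + compound, 15 min RT; start with 100 nM forked fluorophore/quencher duplex, 2 mM ATP (final); kinetic read ex 525/em 598 nm.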
# POLI inh: blocks human DNA polymerase iota activity; Q9UNA4; Pol iota fluorescent replication assay, 10 min; Potency, µM (titrated, usually from 115 µM), most hits filed as inhibitors; 390,000 compounds, 1% hits; AID 588590
# Target sequence (Q9UNA4 whole entry, looked up): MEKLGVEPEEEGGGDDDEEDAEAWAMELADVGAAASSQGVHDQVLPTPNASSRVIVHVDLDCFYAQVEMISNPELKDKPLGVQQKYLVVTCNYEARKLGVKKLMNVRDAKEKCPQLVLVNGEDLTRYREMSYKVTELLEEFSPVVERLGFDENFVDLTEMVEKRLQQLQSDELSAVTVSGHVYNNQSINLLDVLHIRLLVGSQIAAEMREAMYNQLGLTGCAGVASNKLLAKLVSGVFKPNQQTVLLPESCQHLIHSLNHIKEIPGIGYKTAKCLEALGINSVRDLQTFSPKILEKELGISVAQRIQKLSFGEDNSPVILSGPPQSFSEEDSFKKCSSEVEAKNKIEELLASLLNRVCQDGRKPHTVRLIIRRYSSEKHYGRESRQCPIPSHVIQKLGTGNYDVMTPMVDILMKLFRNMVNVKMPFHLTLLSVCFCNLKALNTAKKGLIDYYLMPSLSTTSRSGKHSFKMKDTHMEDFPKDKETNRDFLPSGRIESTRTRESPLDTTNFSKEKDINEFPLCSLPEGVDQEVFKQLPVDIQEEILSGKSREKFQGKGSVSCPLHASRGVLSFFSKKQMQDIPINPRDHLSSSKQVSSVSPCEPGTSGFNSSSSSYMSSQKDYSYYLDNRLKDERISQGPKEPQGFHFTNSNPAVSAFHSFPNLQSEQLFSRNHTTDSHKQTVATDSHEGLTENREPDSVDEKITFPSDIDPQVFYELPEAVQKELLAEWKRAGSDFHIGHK
#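 Pol iota at 10 nM preincubated 15 min with compounds at room temperature; reaction started with fluorescent substrate, 50 nM final. Fluorescence read kinetically at 0 and 10 min; buffer-only wells as negative control.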
# POLK inh: inhibitors of human DNA polymerase kappa | Q9UBT6 | purified Pol kappa, fluorescent DNA synthesis assay, 10 min | Potency, µM (series often up to 107 µM), most hits filed as inhibitors | 400,000 compounds, 0.53% hits
#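 Kinetic fluorescence screen: compound preincubated 15 min RT with 10 nM enzyme; 50 nM substrate (final) initiates; reads at 0/10 min.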
# POLH inh: DNA polymerase eta (human) inhibition | recombinant Pol eta, fluorescent DNA replication assay | 390,000 compounds, 1.2% hits | Potency, µM (top dose mostly 114 µM), hits mostly inhibitors | AID 588591 | Q9Y253
#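 Pol eta (10 nM) was preincubated with compounds for 15 min at room temperature, after which fluorescent replication substrate (50 nM final) was added to start the reaction. Fluorescence was read kinetically at 0 and 10 min.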
# POLB inh: inhibitors of human DNA polymerase beta | P06746 | Pol beta primer extension/strand displacement, fluorescence kinetic | Potency, µM (highest dose often 114 µM), usual class: inhibitors | 340,000 compounds, 1.3% hits
#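 Human Pol beta at 10 nM; strand-displacement substrate 50 nM final. Compound exposure 15 min at room temperature before start, reaction 10 min at room temperature.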
# PI5P4K alpha inh: inhibitors of human PI5P4K alpha. PI5P4Kalpha enzyme, ADP-Glo luminescence, 60 min; active compounds read low. AID 652105. max response, %. 330,000 compounds, 1.2% hits; active means max response of -50% or lower; inconclusive means between -30% and -50%; inactive means -30% or higher; further: value at the top dose of about 77 µM
#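 Luminescence from ADP-Glo served as readout of PI5P4Kalpha activity in a qHTS format. Reaction: enzyme, substrate, compound, ATP at 5 microM final, 60 min at RT.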
# Numbers stand for hits; n = inactive; u = inconclusive; x = no result shown; [ ] = dose if it differs, or a comment. A selection: hits, their analogues and other compounds. The true share with any hit is near 2.8%. Unless noted, the call rests on the fitted dose curve; in most records, active means well fitted curve in the direction sought with a large enough effect; inconclusive means small, poorly fitted or top-dose-only effect, or another doubt; inactive means no such curve, though single readings can be large; an effect the other way counts as inactive or inconclusive.
SMILES,WRN helicase inh,POLI inh,POLK inh,POLH inh,POLB inh,PI5P4K alpha inh
CN(c1ccc(Cl)cc1)c1cc(=O)n(C)c2ccccc12,n,n,n,n,n,n
CCn1nnc2c(N3CCCC3)ncnc21,x,n,n,x,x,x
CC(=C/c1ccccc1)/C=N/NC(=O)c1ccc2nc[nH]c2c1,n,n,n,n,32µM,n
CCc1cccc(C)c1NC(=O)C1CCCN1S(=O)(=O)c1cccc2nsnc12 (centres undefined),x,n,n,n,n,x
O=[N+]([O-])c1ccc(O)c(Nc2ncnc3ccccc23)c1,n,n,n,u,28µM,n
Cc1ccccc1S(=O)(=O)/N=C(/c1ccccc1)N1CCOCC1,n,n,n,n,n,-52
Fc1ccc2[nH]c3c(N4CCc5ccccc5C4)ncnc3c2c1,n,n,n,n,14.1µM,n
CC(C)=CCc1c(O)cc2oc3c(CC=C(C)C)c(O)c(O)c(CC=C(C)C)c3c(=O)c2c1O,n[11.6 µM],u,79.4µM,39.8µM,44.7µM,u
CN(C)CCNC(=O)c1ccc2c(c1)NC(=O)C(CS(=O)(=O)Cc1cccc(Br)c1)N2 (centres undefined),x,n,n,n,n,x
Cc1ccccc1-n1c(SCC(=O)Nc2c(C)cccc2C)nc(O)cc1=O,n,n,n,n,n,n
O=[N+]([O-])c1ccc2[nH]c(O)c(N=NC(=S)Nc3cccnc3)c2c1,u,u,89µM,u,u,u
O=C1OCCC1Sc1nc2ccccc2c(=O)n1Cc1ccc(F)cc1 (centres undefined),n,u,n,u,25µM,n
CC(=O)Nc1ccc(/C=C/c2sc3ccccc3[n+]2CCCCI)cc1,x,79.4µM,44.7µM,x,x,x
CC1=C(C(=O)OCc2ccccc2)C(c2cccc([N+](=O)[O-])c2)NC(=O)N1CCCCCC(=O)O (centres undefined),n,n,n,n,n,n
CC(/C=N/NC(=O)c1ccc2nc(C)[nH]c2c1)=C\c1ccccc1,n,n,n,u,28µM,n
Cc1ccc(NC(=O)CCC(=O)c2cccs2)cc1,n,n,n,n,n,n
CCOC(=O)CNS(=O)(=O)c1cc(-c2nnc(Nc3cccc(O)c3)c3ccccc23)ccc1C,x,89µM,u,n,n,x
CCOC(=O)c1[nH]c(C)c(CCC(=O)Nc2cccc(SC)c2)c1C,x,u,n,n,n,x
COc1cc(C=C2C(=O)c3ccccc3C2=O)ccc1O,n,u,n,n,n,u
COC(=O)c1c(NC(=O)/C(C#N)=C/c2ccccc2)sc2c1CCC2,x,u,n,n,n,x
Cc1[nH]n(-c2ccccc2)c(=O)c1C(C[N+](=O)[O-])c1ccc(Br)cc1 (centres undefined),u,n,n,n,n,n
COC(=O)N1CCC2(CCCN(Cc3nccs3)C2)CC1,x,x,n,x,x,x
O=C(OCc1nnc(-c2ccccc2)o1)c1cc2ccccc2cc1O,n,n,n,n,n,n
COc1cccc(-n2c(SCC(=O)Nc3nnc(C)s3)nc3c([nH]c4ccccc43)c2=O)c1,x,n,n,n,n,x
Cc1cc(C(=O)N/N=C/c2ccco2)n[nH]1,n,n,n,n,n,n
SMILES,WRN helicase inh,POLI inh,POLK inh,POLH inh,POLB inh,PI5P4K alpha inh
COC(=O)c1c(C)sc(-c2c(-c3ccc4c(c3)OCCO4)[nH]c3[nH]c(=O)[nH]c(=O)c23)c1O,x,u,u,x,39.8µM,x
Cc1cccc(Nc2nnc(SCC(O)=C(C#N)c3nc4ccccc4[nH]3)s2)c1,u,u,n,u,x,-61
Cc1cccc2[nH]cc(/C=C3/C=Nc4ccccc43)c12,x,n,n,x,x,x
C=CCn1c(CNC(=O)c2cccs2)nnc1SCC(=O)c1ccc(Br)cc1,n,n,n,n,n,x
COc1ccc2c3c(cccc13)OC2=O,n,n,n,n,u,n
COc1ccc(/C=N/Nc2ncc(-c3ccccc3)cn2)c(OC)c1,n[11.6 µM],25µM,n,n,u,x
N#CC(Cc1ccc(O)c(O)c1)C(=O)N1CCc2ccccc21 (centres undefined),x,u,x,7.9µM,u,x
COc1cc(C2CC(=O)Oc3c2c(=O)n(C)c2ccccc32)cc(OC)c1OC (centres undefined),n,n,n,n,u,n
O=c1c2c3nc4ccccc4nc3n(Cc3ccccc3)c2ncn1Cc1ccco1,u,u,u,18µM,28µM,-68
O=C(N/N=C/c1ccc(-c2cccc([N+](=O)[O-])c2)o1)c1ccccc1O,n[11.6 µM],n,n,50.1µM,u,n
COc1ccc(/C=C/C(=O)O)cc1S(=O)(=O)N1CCCC1,n,n,n,18µM,u,n
COc1ccccc1OCCn1c(C(C)Oc2ccccc2)nc2ccccc21 (centres undefined),x,n,u,u,n,x
O=C(Nc1ccc2[nH]c(=S)sc2c1)Nc1ccccc1F,n,u,n,79µM,n,-72
COC(=O)c1cn(-c2ccccc2)nc1C(=O)OC,n,n,n,n,n,x
Oc1ccc(N=Nc2c(O)ccc3ccccc23)cc1,n,n,n,n,n,x
COc1ccc(C2c3c(n(C)c4ccccc34)C(=O)N2CC(=O)Nc2ccc(Cl)cc2)cc1 (centres undefined),x,n,n,n,n,x
O=C(CCl)c1ccc2c(c1)CCCC2,x,11µM,n,x,x,x
Cc1cccc(OCC(=O)Nc2cc(NC(=O)COc3cccc(C)c3C)cc(C(=O)O)c2)c1C,n,n,n,u,10µM,n
CCCCC[C@H](O)/C=C/[C@H]1C=CC(=O)[C@@H]1C/C=C\CCCC(=O)O,x,x,n[19.4 µM],x,3.2µM,x
Cc1cccc(NS(=O)(=O)c2ccc3c(c2)CCN3C(=O)C2CC2)c1C,x,n,n,n,n,x
Cc1cccc(NC2=C(NC(=O)c3ccccc3)C(=O)c3ccccc3C2=O)c1,n,u,n,n,n,-61.9
COc1ccc(/C=N/NC(=O)c2ccc(NC(C)=O)cc2)cc1COc1ccc(F)cc1F,n[11.6 µM],35.5µM,n,u,35.5µM,n
CCc1ccc(N(CC(=O)NC(C)C)C(=O)CCC(=O)Nc2nccs2)cc1,n,n,n,n,n,n
COc1ccc(-c2c3c([nH]c(=S)c2C#N)CCC3)cc1,n,n,u,u,n,-70
CCc1nnc(NS(=O)(=O)c2ccc(NC(=O)/C=C/c3ccc(OC)cc3OC)cc2)s1,u,u,u,u,56µM,u
CC(C)(C)c1ccc(NC(=O)c2cc(C3CCCN(S(=O)(=O)c4cccc5cccnc45)C3)on2)cc1 (centres undefined),n,x,x,x,x,n
O=C(COc1ccc(-c2ccccc2)cc1)NNC(=O)Nc1ccc(F)cc1F,n,n,n,u,8.9µM,n
O=C(c1cccs1)C1CCCN(Cc2nc(Cc3ccccc3F)no2)C1 (centres undefined),n,n,n,n,n,n
COc1ccc(/C=C/C(=O)OCC(=O)Nc2ncc(Cl)cc2Cl)cc1,n,n,n,u,x,n
